Laboratory results: PubChem BioAssay (EPA / NIEHS)
Records with an inconclusive call do not appear. The source made the active and inactive calls. The calls were made as follows: active = hit-call score of the fitted dose curve at least 0.9, where 1 is the maximum; inconclusive = response in the unintended direction; inactive = score below 0.9.

assay: ACEA_ER_AUC_viability: ACEA Biosciences xCELLigence Real-Time Cell Analysis on Estrogen Receptor Agonism for Viability (AID 2283782);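 also: continuous compound exposure with impedance area under curve over 80 h; hit means loss of impedance signal meaning reduced cell growth or viability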
How it was run: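 T-47D; phenol red-free RPMI1640 + 10% CS-FBS; 8 conc., 1:4 serial, max 100 uM final, ≤0.5% DMSO; n = 2; continuous exposure; impedance monitored to 80 h post-dose; AUC vs DMSO.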

Row | SMILES | AC50 | outcome
1 | CCCCCCCOC(=O)c1ccc(O)cc1 | 24.1 µM (active) | 
2 | O=C(O[C@@H]1Cc2c(O)cc(O)cc2O[C@@H]1c1cc(O)c(O)c(O)c1)c1cc(O)c(O)c(O)c1 | 61 µM (active) | 
3 | Clc1cc(Cl)c(Cl)c(Cl)c1Cl |  | inactive
4 | CCCCCCCCCCCC(C)=O | 66.7 µM (active) | 
5 | CC(C)(CO)COC(=O)C(C)(C)CO |  | inactive
6 | CC(=O)/C=C/C1C(C)=CCCC1(C)C (centres undefined) |  | inactive
7 | C=C(C)C1CC=C(C)C(OC(C)=O)C1 (centres undefined) | 81.5 µM (active) | 
8 | [Cl][Eu]([Cl])[Cl] |  | inactive
9 | CCCCCCCCCCCCC |  | inactive
10 | CC(=O)c1ccccc1O |  | inactive
11 | c1ccc2cnccc2c1 |  | inactive
12 | C=C(C)C(=O)OCCCCCCCCCCCC |  | inactive
13 | CC1=CP(=O)(c2ccccc2)CC1 (centres undefined) |  | inactive
14 | CC(C)=CCl |  | inactive
15 | O=C(Oc1ccccc1)c1ccccc1O |  | inactive
16 | C/C=C/C=C/CCCCCCCO | 79.4 µM (active) | 
17 | CC(C)CC(=O)OCc1ccccc1 | 50 µM (active) | 

Row | SMILES | AC50 | outcome
18 | Cc1cccc(C(C)(C)C)c1O |  | inactive
19 | CCC(=O)C1CC(C(C)C)CC=C1C (centres undefined) |  | inactive
20 | CC(=O)CCC1=C(C)CCCC1(C)C | 81.5 µM (active) | 
21 | Cc1cc(C)c(C=O)c(C)c1 |  | inactive
22 | CC1(C)[C@@H]2CC[C@@]1(C)C(=O)C2 |  | inactive
23 | CCCCNS(=O)(=O)c1ccccc1 |  | inactive
24 | COc1nccnc1CC(C)C |  | inactive
25 | Nc1ccc(Cl)c(N)c1 | 73 µM (active) | 
26 | CC/C=C\C/C=C\C/C=C\CCCCCCCC(=O)OC |  | inactive
27 | C=C(C)C(=O)OCC(O)COc1ccc(C(C)(C)c2ccc(OCC(O)COC(=O)C(=C)C)cc2)cc1 (centres undefined) | 30.3 µM (active) | 
28 | C=CC(=O)NCOCCCC |  | inactive
29 | CC(Cl)COP(=O)(OCC(C)Cl)OCC(C)Cl (centres undefined) |  | inactive
30 | CCCC/C=C/C=C\C=O | 88.9 µM (active) | 
31 | C=CC(C)(CCC=C(C)C)OC(=O)C=Cc1ccccc1 (centres undefined) | 83.6 µM (active) | 
32 | C=CC(=O)O[C@H]1C[C@@H]2CC[C@@]1(C)C2(C)C |  | inactive
33 | CCOC(=O)C1=NOC(c2ccccc2)(c2ccccc2)C1 |  | inactive
34 | C=C(C)C1CC=C(C)CC1 (centres undefined) |  | inactive
